The results in this text go back to PubChem BioAssay (NCI).

Where “and” joins values, the source holds several entries; their conditions need not be identical. Equal values may be shown once. Compounds without any hit were thinned out: in the full panel of roughly 83,000, 20% have a hit.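 Growth was measured after 48 h exposure to one concentration of compound in 96-well plates. Values under 10 count as active.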 A number with no mark means an inactive call. Calls of active or inactive are those of the source.

The experiment relates to MDA-MB-468 breast. Description: NCI-60 one-dose screen, 48 h (100 = growth as untreated, 0 = no growth, -100 = all killed). The note with it: 10 µM unless noted.
For the compound `O=C(CN1CCN(c2cc(=O)[nH]c3ccc(F)cc23)CC1)Nc1ccc(Cl)cc1`, the growth was 58.2%.
As to `COc1cc2c(c(OC)c1OC)CCc1cnoc1-2`, the growth was 83.8%.
For `COc1ccc(CN2CCC(N3CCCC3=O)c3cc(Cl)ccc32)cc1` (stereo not given), the growth was 114%.
In the case of `COc1ccc(/C=C/c2c(C(=O)/C=C/c3ccccc3)c(C)nc3ccccc23)cc1`, the growth was 12.8%.
Next, `Cl.Fc1c[c-]c(-c2ccccn2)c(F)c1.[Pt].c1ccc([PH+](C[PH+](c2ccccc2)c2ccccc2)c2ccccc2)cc1`: -75.7% (active); `COc1ccccc1NC(=O)OCC#CCOC(=O)Nc1ccccc1OC`: 92.6% and 89.9%; `O=C(N=Nc1c(O)[nH]c2ccc(Br)cc12)c1cc(-c2ccccc2)on1`: 109%.
Next, `COc1cc(/C=C2\C(=O)N(CCOc3cc(O)c4c(=O)cc(-c5ccccc5)oc4c3)c3ccccc32)cc(OC)c1O`: 89.6%; `C=C(c1ccc(C(=O)O)c(F)c1)c1cc2c(cc1C)C(C)(C)CCC2(C)C`: 97.6%.
For `C=C(C)[C@@H]1CC[C@]2(C(=O)NCC(=O)O)CC[C@]3(C)[C@H](CC[C@@H]4[C@@]5(C)Cc6c([nH]c7ccccc67)C(C)(C)[C@@H]5CC[C@]43C)[C@@H]12` the value was 118%.
Consider `COc1cc2c(cc1-c1c(C)noc1C)ncc1nc(C3CCC(F)(F)CC3)n(C3CCC(OC(F)F)CC3)c12` (stereo not given), for which the growth is 43.4%.
For `O=C(Nc1ccc(Nc2cc(Nc3ccccc3)ncn2)cc1)Nc1cc(C(F)(F)F)ccc1F` the value was 55.3%.
For `Clc1ccc(C2=NN[C@H](c3cn(-c4ccccc4)nc3-c3ccccc3)C2)cc1` the value was 57.1%; for `N#Cc1cnn2c(-c3ccc(Cl)cc3)nc(NCCc3ccccc3)nc12`, 110%; for `O=c1[nH]nc(-c2ccc(Cl)cc2)cc1Cc1cccc([N+](=O)[O-])c1`, 102%.
For `C/C=C(/C)C(=O)OC1C=C(CO)C(=O)C(OC(=O)C(C)(O)C(C)Cl)C1C(C)C` (stereo not given) the value was -51.9% (active); for `Nc1ccccc1NC(=O)CCCCC(=O)Nc1ccc2c(c1)/C(=C/c1ccc[nH]1)C(=O)N2`, 50.4%.
As for `CCOC(=O)C(=Cc1cccc(Br)c1)C(=O)OCC`, the growth is 31%.
As for `Cc1cccc(Oc2ccc(Nc3ncnc4ccc(NC(=O)CNCCO)cc34)cc2Cl)c1`, the growth was -21.9% (active).
For `CN(C)CCN1C(=O)c2cccc3c(-c4ccc(-c5nc6c7ccccc7c7ccccc7c6[nH]5)cc4)ccc(c23)C1=O` the value was 108%.
For `CCN(CCCCCCCCCCN1CC(=O)N(CCCCCCCCCCN(CC)Cc2ccccc2OC)CC1=O)Cc1ccccc1OC` the value was -87.8% (active).
Next, `O=C(Nc1cn[nH]c1-c1nc2ccc(CN3CCOCC3)cc2[nH]1)NC1CC1`: 25.5%; `CCCCCCCCCCCCCCCCNC(=O)Nc1ccc(C)c(NC(=O)NCCCCCCCCCCCCCCCC)c1`: 101%.
`Cc1nc(Nc2ncc(C(=O)Nc3c(C)cccc3Cl)s2)cc(N2CCN(CCO)CC2)n1`: the growth was -4.35% (active) and -2.22% (active).
For `COc1ccc(-c2nc3ccc(-c4nc5ccc(N6CCN(c7ccccc7)CC6)cc5[nH]4)cc3[nH]2)cc1OC` the value was -46.1% (active); for `COc1ccc(-c2cc(-c3ccc(Cl)cc3)c(C#N)c(=O)n2CCCCC(=O)NO)cc1`, 72.6%.
As for `COC1=CC(=O)c2ccccc2C1=O`, the growth is 32.7%.
For `OC1COC(OCc2ccccc2)C(O)C1O` (stereo not given) the value was 94.8%.
Next, `COc1cc(/C=C/C(=O)c2cc(OC)c(OC)c(OC)c2)ccc1Oc1nc2c(c(=O)n(C)c(=O)n2C)n1C`: -72% (active).
Next, `CC1=NN(c2ccccc2Cl)C(=O)/C1=C\c1cn(S(=O)(=O)c2ccc(C)cc2)c2ccccc12`: 119%; `Cc1ccc2c(c1)C13C(=C2Br)CCCN1C(=O)c1ccccc13` (stereo not given): 69.8%.
As for `C#CCn1cnc2c(Nc3cccc(NC(=O)CCl)c3)ncnc21`, the growth was 23.5%.
For `CC(C)(C)c1ccc2oc(=O)n(SC(Cl)(Cl)Cl)c2c1` the value was 126%.
In the case of `CC/C(=C(/c1ccc(Cl)cc1)c1ccc(OCCN)cc1)c1ccccc1`, the growth is 88.8%.
In the case of `CC(C)(C)n1nc(C2CC2)c(Br)c1NC(=O)c1ccccc1F`, the growth was 114%.
For `Nc1ccc2c(c1)C(=O)c1cc(Cl)c(Cl)cc1-2` the value was 89.9%.
Next, `Cc1ccc(CCCC(=O)O)c(C)c1`: 91.7%; `COc1ccc(C2NC(=O)c3cc4c(cc3N2)OCO4)cc1` (stereo not given): -1.6% (active).
For `CC1(c2ccc(Cl)cc2)OC(=O)CC(=O)O1` the value was 109%.
`CC(=O)c1sc(-c2ccc(F)cc2)cc1O`: the growth was 111%.
